Bioassay records (PubChem)
CBX7 AlphaScr – CBX7 inhibition, primary AlphaScreen; AlphaScreen His6-CBX7 / biotin-H3K27me3 peptide binding; stronger effect = lower value; O95931; 66,000 compounds, 1.1% hits; normalised signal (fraction of DMSO) (no concentration beside the values); in the data active = normalised signal below about 0.5
Target sequence (O95931 whole entry, looked up): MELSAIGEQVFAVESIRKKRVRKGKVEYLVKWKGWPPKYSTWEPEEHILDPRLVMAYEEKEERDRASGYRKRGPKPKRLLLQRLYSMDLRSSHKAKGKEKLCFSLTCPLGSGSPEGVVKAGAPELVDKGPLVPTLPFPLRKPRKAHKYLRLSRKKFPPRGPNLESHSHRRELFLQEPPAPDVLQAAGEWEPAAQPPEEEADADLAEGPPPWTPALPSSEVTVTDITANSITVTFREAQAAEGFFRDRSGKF
An asterisk follows results filed as active. The sample as a whole holds a higher share of hits than the screen did.

SMILES	CBX7 AlphaScr
CCOc1ccc(-c2nc3c(C(=O)OC)c[nH]n3c2NC2CCCCC2)cc1OC	0.7
Brc1ccc(-c2nc(-c3ccccc3)c(-c3ccc(Oc4ccccc4)cc3)[nH]2)cc1	0.76
CCC1CCCCN1C(=O)c1nn2c(C(F)(F)F)cc(-c3cccs3)nc2c1Br (stereo unspecified)	1.2
CC(=O)Nc1ccc(NS(=O)(=O)c2ccc3[nH]cc(C(=O)O)c(=O)c3c2)cc1	0.66
CCCNC(=O)CSCc1nc(-c2ccc(OC)c(OC)c2)oc1C	0.95
COc1cccc(-c2cc(C(F)(F)F)n3nc(C)cc3n2)c1	1.3
Cc1cc(C)c2oc(-c3ccc(C)c(NC(=O)c4ccccc4F)c3)nc2c1	1
CCOC(=O)N1CCc2c(sc(NCc3cccs3)c2C(=O)Nc2cc(OC)ccc2OC)C1	0.47*
COc1ccc(Nc2nc(N3CCCC3)c3ccccc3n2)cc1	0.49*
O=C(O)CC(NCc1cccnc1)c1cccs1 (stereo unspecified)	1
NC(=O)CSc1nnc(Cc2cc(=O)[nH]c(=O)[nH]2)n1-c1ccc(F)cc1	1
Cc1ccccc1N(C)S(=O)(=O)c1ccc2[nH]cc(C(=O)NC3CCCCCC3)c(=O)c2c1	1.1
COc1cccc(-c2nc(-c3cccs3)c(-c3cccs3)[nH]2)c1	0.92
COc1ccc(CNc2ccc3c(c2)nc(C)n3Cc2ccccc2)cc1	0.35*
CCOC(=O)c1[nH]c2ccc(OCc3ccccc3)cc2c1C	1.1
Cc1cccc(C)c1Nc1c(-c2ccccn2)nc2ncccn12	0.011*
NC(=O)c1oc2ccccc2c1NC(=O)c1ccc(S(=O)(=O)N2CCCC2)cc1	1
Cc1oc(-c2cccc(F)c2)nc1CSCC(=O)NC1CCCCC1	1.2
O=C1NC(c2ccc(F)cc2)c2c(-c3ccccc3)n[nH]c21 (stereo unspecified)	1
COc1ccc(-c2noc(-c3cc(OC)c(OC)c(OC)c3)n2)cc1	0.96
Brc1ccc(OCc2ccccc2)c2ncccc12	1
CC(=O)Nc1ccc(Nc2nc(-c3cc4ccccc4o3)cs2)cc1	0.79
COc1ccccc1N1CCN(Cc2nc(-c3ccccc3)no2)CC1	1
COc1ccc(CNCCC(c2ccccc2)c2ccc3c(c2)OCO3)cc1 (stereo unspecified)	0.9
COc1cccc(-c2cc(C(F)(F)F)nc(N3CCN(c4ccc(F)cc4)CC3)n2)c1	1.1
SMILES	CBX7 AlphaScr
Cc1cccc(OCCn2c(C3CC(=O)N(c4cc(C)ccc4C)C3)nc3ccccc32)c1 (stereo unspecified)	0.78
CCCN1CCCc2cc(CN(CCCN3CCOCC3)C(=O)Nc3ccc(OCC)cc3)ccc21	0.72
COc1ccccc1-c1cc(C(=O)Nc2ccc(Br)cc2)no1	0.96
Cc1nc2ccccn2c1-c1csc(Nc2ccc(Br)cc2Br)n1	0.8
CCC(O)(CCN1CCCCCC1)c1ccccc1 (stereo unspecified)	1.2
Cc1ccccc1-n1nc2c(c1NC(=O)C1(c3ccc(Cl)cc3)CCCC1)CS(=O)(=O)C2	0.97
CC(C)n1cnc2cc(NCc3ccncc3)ccc21	0.93
N#Cc1nc(COc2ccccc2F)oc1N1CCN(Cc2ccccc2)CC1	0.46*
CCN(C(=O)CCc1nc(-c2ccc(OC)cc2)no1)c1cccc(Cl)c1	0.98
Cc1cc(C)n(Cc2ccc(F)cc2)c(=O)c1C#N	1.1
Cc1ccc(NC(=O)Cn2ncc3c2-c2cc(C)ccc2OC3)c(Cl)c1	0.97
CC(C)c1ccc(Nc2cc(C(=O)NC3CC3)c3ccccc3n2)cc1	1.1
COc1ccc(NC(=O)CN(c2ccc(C(C)C)cc2)S(=O)(=O)c2c(C)nn(C)c2C)cc1	0.97
COc1ccc(Nc2cc(C(=O)N3CCCC3)c3ccccc3n2)cc1	0.95
O=C(NCc1ccccc1)C1CCCN(c2nnc(-n3cccc3)s2)C1 (stereo unspecified)	0.99
Cc1ccc(Nc2c(-c3ccccn3)nc3cc(C)ccn23)cc1	0.00096*
CC(C)NC(=O)c1ccc2c(c1)N(Cc1ccccc1)C(=O)c1ccccc1S2(=O)=O	1.2
Oc1ccc(-c2nc(-c3ccccc3)c(-c3ccc(Br)cc3)[nH]2)cc1	0.46*
CCC(=O)Nc1c(-c2ccccc2)nc2ccc(C)cn12	0.84
Cc1cccc(OCc2nc(C#N)c(NCc3ccc4c(c3)OCO4)o2)c1	0.43*
Cc1ccc(C(=O)Nc2ccc3c(c2)ncn3-c2ccccc2)cc1	0.99
O=C1C2=C(Nc3ccccc3SC2c2ccco2)c2ccccc21 (stereo unspecified)	0.39*
O=C(CC1Sc2ccccc2NC1=O)Nc1ccc2c(c1)OCCO2 (stereo unspecified)	1.2
Cc1cc(N2CCC(C)CC2)nc2ccc(NC(=O)CCC(=O)N3CCCCCC3)cc12	0.83
c1cncc(-c2nnc3ccc4ccccc4n23)c1	0.36*
COc1ccc2nc(C)cc(Nc3ccc(OCc4ccccc4Cl)cc3)c2c1	0.8
Cc1ccc(CSc2nc3ccncc3n2Cc2nc(-c3ccccc3Cl)oc2C)cc1	0.78
CCCCCn1c(COc2ccc(OC)cc2)nc2ccccc21	0.92
Cc1ccsc1-c1nc(CSCC(=O)N2CCCC2)c(C)o1	0.97
COc1ccc2c(c1)c(=O)c(S(=O)(=O)c1ccccc1)cn2Cc1ccc(Cl)cc1	1.1
